Measurements from PubChem BioAssay AID1445 (SRMLSC, 2008).
Hit rate of the full screen: of about 220,000 compounds, about 910 (0.41%) were called active.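 The calls were made as follows: active = primary inhibition above the hit cutoff, then over 50% inhibition at one or more dose response concentrations (cut at about 23% in these data, passing the limit was not always enough); inconclusive = conflicting primary data, or primary hits not chosen for dose response; inactive = low primary inhibition, or under 50% at every dose.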 The list comes from a sample in which actives are over-represented; it also holds similar structures and randomly drawn compounds. Measured potencies and affinities stand elsewhere.

These compounds were tested against Aminopeptidase N (Plasmodium falciparum (isolate 3D7)) (UniProt O96935) (assay: malaria alanyl aminopeptidase activity blockers – biochemical, fluorogenic H-Leu-NHMec substrate, 1536-well (AID 1445;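 also: plate controls were DMSO full reaction for no effect and no enzyme background for full effect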)). Conditions: recombinant M1AAP, H-Leu-NHMec fluorogenic kinetic assay; at 30 µM, active compounds read high unless noted.
Aminopeptidase N (Plasmodium falciparum (isolate 3D7)), sequence (O96935 whole entry, looked up): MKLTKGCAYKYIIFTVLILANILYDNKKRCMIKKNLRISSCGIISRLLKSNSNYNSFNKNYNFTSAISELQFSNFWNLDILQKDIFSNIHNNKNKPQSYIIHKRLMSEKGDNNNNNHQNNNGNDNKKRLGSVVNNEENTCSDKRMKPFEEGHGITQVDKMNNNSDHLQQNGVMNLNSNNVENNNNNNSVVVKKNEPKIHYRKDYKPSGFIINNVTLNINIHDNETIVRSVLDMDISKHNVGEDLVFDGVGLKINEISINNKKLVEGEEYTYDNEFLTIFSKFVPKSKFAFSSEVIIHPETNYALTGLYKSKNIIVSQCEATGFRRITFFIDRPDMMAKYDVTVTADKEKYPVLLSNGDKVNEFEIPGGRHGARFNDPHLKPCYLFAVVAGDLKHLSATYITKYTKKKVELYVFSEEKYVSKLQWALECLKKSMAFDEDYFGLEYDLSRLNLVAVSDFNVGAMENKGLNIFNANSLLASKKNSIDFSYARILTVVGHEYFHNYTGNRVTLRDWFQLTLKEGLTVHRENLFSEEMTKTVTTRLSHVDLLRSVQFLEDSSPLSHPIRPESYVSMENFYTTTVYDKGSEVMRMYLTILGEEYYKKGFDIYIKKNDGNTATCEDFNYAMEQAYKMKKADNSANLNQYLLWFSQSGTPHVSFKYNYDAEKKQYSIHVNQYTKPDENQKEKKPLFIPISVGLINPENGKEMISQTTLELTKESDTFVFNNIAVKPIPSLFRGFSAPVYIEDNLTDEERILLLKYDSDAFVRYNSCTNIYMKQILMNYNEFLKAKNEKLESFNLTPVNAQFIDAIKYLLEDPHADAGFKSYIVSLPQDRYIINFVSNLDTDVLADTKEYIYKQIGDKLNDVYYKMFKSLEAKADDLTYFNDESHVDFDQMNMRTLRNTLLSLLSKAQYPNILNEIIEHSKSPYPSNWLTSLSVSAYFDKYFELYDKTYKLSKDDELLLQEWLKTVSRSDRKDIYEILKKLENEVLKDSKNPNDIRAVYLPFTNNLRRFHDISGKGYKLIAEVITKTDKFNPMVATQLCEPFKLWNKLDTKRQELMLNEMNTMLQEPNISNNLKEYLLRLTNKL

Compound	inhibition
CC1(C)OC(=O)C(=Cc2ccc(-c3ccc(Cl)c(C(=O)O)c3)o2)C(=O)O1	8.63% (inactive)
COc1ccc(-c2nc3n(n2)C(c2ccccc2Cl)C(C(N)=O)=C(C)N3)cc1 (centres undefined)	9.41% (inactive)
CCOC(=O)c1ccc(NC(=O)CNS(=O)(=O)c2ccccc2)cc1	2.05% (inactive)
c1ccn2c(SCc3ccc4c(c3)OCO4)nnc2c1	3.07% (inactive)
Cc1ccc(N(CC(=O)O)S(C)(=O)=O)cc1Cl	-5.06% (inactive)
Cc1ccc2c(CNCc3ccco3)cc(=O)oc2c1	7.2% (inactive)
CCC(C)(C)n1nnnc1C(c1ccc2ncccc2c1)N1CCCCCC1 (centres undefined)	4.86% (inactive)
O=C(O)CCCC(=O)NNc1ncnc2ccccc12	13.7% (inactive)
COCc1[nH]nc2c1C(c1ccsc1)C(C#N)=C(N)O2 (centres undefined)	1.23% (inactive)
CC(C)C(=O)Nc1cccc(-c2nc3ccccc3o2)c1	1.29% (inactive)
Nc1ccc2nc(-c3ccccc3)sc2c1	33.2% (inactive)
Cc1ccc(CN2C(=O)N/C(=C\c3cccn3-c3cccc(C(=O)O)c3)C2=O)cc1	11.9% (inactive)
CCCc1nc2ccccc2c(=O)n1/N=C/c1ccc(O)cc1	-1.67% (inactive)
Cc1ccc(NC(=S)C2=C(O)c3sccc3N(C)S2(=O)=O)cc1	25.2% (active)
O=C(c1c(Cl)cccc1Cl)N1CCCCCC1	4.43% (inactive)
CC1(C)CC(=O)C(/C=N/n2c(C(F)(F)F)nc3ccccc3c2=O)=C(O)C1	27.5% (active)
O=C(NC(=S)Nc1ccccc1C(F)(F)F)c1ccccc1F	-0.76% (inactive)
CCOC(=O)C1CCN(C(=O)COc2ccc(N(C)S(=O)(=O)c3ccc(OCC)cc3)cc2)CC1	-2.18% (inactive)
CCOC(=O)C(NC(=O)c1ccccc1Cl)(Nc1ccc(C)c(C)c1)C(F)(F)F (centres undefined)	3.71% (inactive)
CN(C)CC(C)(C)CNC(=S)Nc1ccc(S(=O)(=O)N2CCOCC2)cc1	2.96% (inactive)
CC(=O)Nc1ccc(S(=O)(=O)Nc2nc3ccccc3nc2Nc2ccc(O)cc2)cc1	29.4% (inactive)
Cc1ccc(C(=O)c2coc3ccc(O)c(Cl)c23)cc1	2.57% (inactive)
Cc1ccc(Cn2c(SCCN3CCOCC3)nc3c2c(=O)n(C)c(=O)n3C)cc1	23.8% (active)

Compound	inhibition
COc1cc(/C=N/Nc2nc3ccccc3s2)cc([N+](=O)[O-])c1O	32.1% (inactive)
O=C(Cc1ccc(Br)cc1)N/N=C/c1ccc(-c2cccc(C(=O)O)c2)o1	14.3% (inactive)
COc1cc([N+](=O)[O-])ccc1NC(=O)CCCOc1ccc(C)cc1	17.4% (inactive)
COc1cc(/C=N/N2C(=O)CSC2=S)ccc1O	20.3% (inactive)
O=C(N/N=C/c1ccco1)c1cc(Br)ccc1OCc1ccccc1	4.59% (inactive)
COc1cc(C)c(S(=O)(=O)NC2CC(C)(C)NC(C)(C)C2)cc1C	-4.25% (inactive)
CCOc1ccccc1NC(=S)NCCCn1ccnc1	-1.93% (inactive)
COc1ccc(C2CCCN2C(=S)Nc2ccccc2C)cc1OC (centres undefined)	-1.92% (inactive)
CC(/C=N/Nc1nc(N2CCCCC2)nc(N2CCCCC2)n1)=C\c1ccccc1	5.4% (inactive)
O=C(COc1cccc2cccnc12)Nc1ccccc1	-0.06% (inactive)
N=c1c(C(=O)NCc2ccc(F)cc2)cc2c(=O)n3ccccc3nc2n1CCCN1CCOCC1	5.69% (inactive)
CCOc1cc(/C=N\NC(=O)c2ccc(C)nc2)cc([N+](=O)[O-])c1O	19.1% (inactive)
CCN(CC)S(=O)(=O)c1ccc(C(=O)Nc2ccc3c(c2)OCCO3)cc1	4.24% (inactive)
O=C1NC(=O)/C(=C/c2ccccc2OCc2ccccc2)S1	19.3% (inactive)
O=C(O)c1ccc(-c2nc3ccccc3s2)o1	-2.11% (inactive)
Cc1ccccc1NC(=O)N1CCc2ccccc2C1	1.94% (inactive)
O=c1sc(/C=N/Nc2ccccc2)c(Cl)n1Cc1ccccc1	-3.08% (inactive)
O=C(Cc1cccs1)N/N=C/C=C/c1ccccc1[N+](=O)[O-]	2.54% (inactive)
COc1cc(/C=C2\SC(=S)N(Nc3ccccc3)C2=O)ccc1O	13.9% (inactive)
O=C(O)c1cc(-c2ccc(/C=C3\NC(=O)N(c4ccccc4)C3=O)o2)ccc1Cl	18.7% (inactive)
CCOC(=O)Cc1nnc(NC(=O)C(CC)Sc2nc(C)cc(=O)[nH]2)s1 (centres undefined)	11% (inactive)
CCOc1ccc(C2CC(=O)NC3=C2C(=O)CCC3)cc1Cl (centres undefined)	1.99% (inactive)
Cc1ccc(N2C(=O)c3ccc(C(=O)O)cc3C2=O)c(C)c1	-3.18% (inactive)

Compound	inhibition
O=C(O)CC(C(=O)O)N1C(=O)/C(=C/c2ccc(-c3nc4ccccc4s3)o2)SC1=S (centres undefined)	24.7% (active)
O=C(CCn1nnc2ccccc2c1=O)N[C@@H](Cc1c[nH]c2ccccc12)C(=O)O	9% (inactive)
CCOC(=O)c1sc2nccc(N(C)C)c2c1N=CN(C)C	6.88% (inactive)
COc1cccc(-n2c(C)cc(/C=C3/C(=N)N4C(=NC3=O)SN=C4S(C)(=O)=O)c2C)c1	16.2% (inactive)
Cn1c(Sc2ccccc2Cl)c(C=O)c2ccccc21	3.59% (inactive)
COc1ccc(C2CC(=O)C(C=NCCN3CCN(C(=S)Nc4ccccc4)CC3)=C(O)C2)cc1OC (centres undefined)	12.8% (inactive)
COc1ccc(NC(=O)C2CCCN(S(=O)(=O)c3cccc4cccnc34)C2)cc1OC (centres undefined)	28.4% (active)
COc1ccc(/C=C/C(=O)c2ccc(Cl)s2)cc1O	9.54% (inactive)
CCOc1ccc(S(=O)(=O)N(CC(=O)N/N=C/c2ccc(-c3ccc([N+](=O)[O-])cc3)o2)c2ccccc2)cc1	15.9% (inactive)
Cc1ccc(S(=O)(=O)Nc2ccc3oc(=O)sc3c2)c(C)c1	21.7% (inactive)
CCCN=C(C)C1=C(O)c2ccccc2C1=O	3.71% (inactive)
O=C(N/N=C/c1cccc([N+](=O)[O-])c1)c1cc(-c2ccc3c4c(cccc24)CC3)n[nH]1	6.89% (inactive)
CCc1nnc(NC(=O)CSc2nnc(-c3ccco3)o2)s1	-0.37% (inactive)
Cc1nc2sc(C(c3ccc(C(C)C)cc3)N3CCN(CCO)CC3)c(O)n2n1 (centres undefined)	1.32% (inactive)
COc1ccc(C(=O)Nn2c(SCC(=O)NCc3ccco3)nc3ccccc3c2=O)cc1	1.81% (inactive)
CCC(C)NC(=O)CN(C)S(=O)(=O)c1ccc2c(c1)c(=O)n(C)c(=O)n2C (centres undefined)	-4.82% (inactive)
C=CCC(=O)N1CCCC(CCC(=O)NCc2ccccc2F)C1 (centres undefined)	9.17% (inactive)
Cc1ccc(CN(Cc2cc3cc4c(cc3[nH]c2=O)OCCO4)Cc2nnnn2Cc2ccco2)cc1	22.7% (inactive)
CCn1c(COc2cccc(C)c2C)nnc1SCC(=O)Nc1cc(C)on1	7.39% (inactive)
CCN(CC)S(=O)(=O)c1ccc(N/N=C/c2ccccc2OCC(=O)O)c([N+](=O)[O-])c1	11.3% (inactive)
O=C(CN1CCN(C(=O)c2cccc(F)c2)CC1)NC1CCCCC1	-4.11% (inactive)
Cc1ccc(N2CCN(C(=O)c3ccccc3NC(=O)c3ccccc3C(=O)O)CC2)cc1	6.79% (inactive)
Cc1cc(C(=O)OCC(=O)NCc2ccc(Cl)cc2)c(C)o1	-6.7% (inactive)

Compound	inhibition
Cc1c(N2C(=O)C(=O)/C(=C(/O)c3ccccc3)C2c2ccc(F)cc2)c(=O)n(-c2ccccc2)n1C (centres undefined)	5.61% (inactive)
Cc1ccc(C(=O)c2cc3c(cc2[N+](=O)[O-])OCCO3)cc1	1.34% (inactive)
COc1ccc(N=C2S/C(=C\c3ccc(OC(C)C(=O)O)c(OC)c3)C(=O)N2CCc2c[nH]c3ccccc23)cc1 (centres undefined)	31.6% (inactive)
C=CCNc1nc2ccccc2c(=O)[nH]1	7.55% (inactive)
CSc1nnc(-c2cc(-c3ccc(C)cc3)nc3ccccc23)o1	-2.26% (inactive)
Cc1ccc(Cn2ccc(NC(=O)c3noc4c3CCc3ccccc3-4)n2)cc1	8.24% (inactive)
COC(=O)CSc1nnc(-c2ccc(NS(=O)(=O)c3ccccc3)cc2)o1	7.24% (inactive)
O=C(CSc1nc2c(c(=O)[nH]1)CCC2)Nc1cccc(Cl)c1	1.88% (inactive)
O=C(NCc1ccccc1)C1CCCN(S(=O)(=O)c2cccnc2)C1 (centres undefined)	20% (inactive)
Cc1nc(CC(=O)Nc2nc(C(C)(C)C)cs2)cs1	13.3% (inactive)
S=C(NC1CC1)N1CCN(c2ccc(Cl)cc2)CC1	-2.34% (inactive)
CCCCCCCCC[n+]1cccc2c3ccccc3ccc21	18.5% (inactive)
COc1cccc(NC(=O)C(Sc2nnc(-c3ccncc3)n2-c2ccc(Cl)cc2)c2ccccc2)c1 (centres undefined)	-1.95% (inactive)
O=C(Nc1ccc(Cl)cc1)c1ccc(-n2cccn2)c([N+](=O)[O-])c1	0.77% (inactive)
CCn1c(Cc2ccc(OC)cc2)nnc1SCC(=O)NC1CCCCC1	5.01% (inactive)
COc1ccc(CN2C(=O)c3cccc4cccc(c34)C2=O)cc1	-0.38% (inactive)
COc1ccc(N=Cc2cc(Cc3ccccc3Cl)cc([N+](=O)[O-])c2O)cc1OC	10.4% (inactive)
O=C(c1cccc(Oc2c(Cl)cccc2[N+](=O)[O-])c1)N1CCCCC1	4.82% (inactive)
Cc1cc(NS(=O)(=O)c2ccc(NC(=O)CSc3nc4sc(C(=O)O)c(C)c4c(=O)[nH]3)cc2)no1	16.3% (inactive)
COc1ccc(NC(=O)Nc2ccccc2)cc1S(=O)(=O)N1CCCCC1	-0.57% (inactive)
